# Substitutions are numbered along the chain they refer to.
# Columns and labels:
# Test in all cases: protein-binding microarray (PBM); PBM: ~300 nM protein, 6 mM HEPES pH 7.8, 80 mM KCl, 0.5 mM EDTA, 0.5 mM EGTA, 6% glycerol, 35 ng/ul poly-dIdC, 1% milk, 1 h, room temperature; Ap Aiptasia and Nv Nematostella (sea anemones) / Co Capsaspora / Aq Amphimedon (sponge) / Dm Drosophila / Hu human; RHD is the Rel homology domain; high values mean tight binding
# Details in all cases: dsDNA, one strand shown
# GST-Ap-NF-kB RHD = molecular target: T1, GST-Ap-NF-kB RHD (Exaiptasia pallida (Aiptasia), UniProt A0A913YAJ5 2-422)
# T1 sequence: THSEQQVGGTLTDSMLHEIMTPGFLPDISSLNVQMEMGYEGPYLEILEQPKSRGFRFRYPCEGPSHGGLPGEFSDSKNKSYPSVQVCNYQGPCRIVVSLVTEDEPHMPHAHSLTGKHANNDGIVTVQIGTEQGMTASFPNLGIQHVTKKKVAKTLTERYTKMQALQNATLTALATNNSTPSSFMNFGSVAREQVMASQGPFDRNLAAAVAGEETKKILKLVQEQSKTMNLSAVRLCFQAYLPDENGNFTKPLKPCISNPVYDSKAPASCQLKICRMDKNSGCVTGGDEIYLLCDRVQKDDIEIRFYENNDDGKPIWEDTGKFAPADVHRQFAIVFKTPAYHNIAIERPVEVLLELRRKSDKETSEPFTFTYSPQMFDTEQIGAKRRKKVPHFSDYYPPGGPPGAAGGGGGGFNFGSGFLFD
# GST-Co-NF-kB = molecular target: T2, GST-Co-NF-kB (Capsaspora owczarzaki, UniProt F1ARL5 200-546)
# T2 sequence: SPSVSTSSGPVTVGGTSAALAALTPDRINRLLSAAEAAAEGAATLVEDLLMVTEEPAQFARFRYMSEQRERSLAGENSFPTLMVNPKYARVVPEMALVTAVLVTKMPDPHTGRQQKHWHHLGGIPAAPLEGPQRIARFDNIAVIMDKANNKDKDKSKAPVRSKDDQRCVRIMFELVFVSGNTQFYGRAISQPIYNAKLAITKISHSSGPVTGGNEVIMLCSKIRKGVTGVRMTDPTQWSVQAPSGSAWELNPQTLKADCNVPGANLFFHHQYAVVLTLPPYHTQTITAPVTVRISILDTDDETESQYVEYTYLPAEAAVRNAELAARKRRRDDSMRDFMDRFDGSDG
# GST-Aq-NF-kB = molecular target: T3, GST-Aq-NF-kB (Amphimedon queenslandica, UniProt A9Y5G7 2-389)
# T3 sequence: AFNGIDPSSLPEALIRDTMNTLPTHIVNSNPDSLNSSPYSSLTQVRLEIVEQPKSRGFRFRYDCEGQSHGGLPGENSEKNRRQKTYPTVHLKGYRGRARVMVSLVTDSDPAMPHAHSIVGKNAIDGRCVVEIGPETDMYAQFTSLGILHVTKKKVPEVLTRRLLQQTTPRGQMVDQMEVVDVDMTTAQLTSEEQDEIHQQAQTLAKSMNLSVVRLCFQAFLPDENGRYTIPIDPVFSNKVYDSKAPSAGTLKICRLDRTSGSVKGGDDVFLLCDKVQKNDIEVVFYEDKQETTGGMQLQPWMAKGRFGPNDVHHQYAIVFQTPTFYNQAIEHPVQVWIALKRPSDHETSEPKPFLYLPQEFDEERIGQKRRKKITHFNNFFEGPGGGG
# [1] = molecular target: T4, GST-Nv-NF-kB (Ser allele) (Nematostella vectensis, UniProt A7UNT2 2-411)
# T4 sequence: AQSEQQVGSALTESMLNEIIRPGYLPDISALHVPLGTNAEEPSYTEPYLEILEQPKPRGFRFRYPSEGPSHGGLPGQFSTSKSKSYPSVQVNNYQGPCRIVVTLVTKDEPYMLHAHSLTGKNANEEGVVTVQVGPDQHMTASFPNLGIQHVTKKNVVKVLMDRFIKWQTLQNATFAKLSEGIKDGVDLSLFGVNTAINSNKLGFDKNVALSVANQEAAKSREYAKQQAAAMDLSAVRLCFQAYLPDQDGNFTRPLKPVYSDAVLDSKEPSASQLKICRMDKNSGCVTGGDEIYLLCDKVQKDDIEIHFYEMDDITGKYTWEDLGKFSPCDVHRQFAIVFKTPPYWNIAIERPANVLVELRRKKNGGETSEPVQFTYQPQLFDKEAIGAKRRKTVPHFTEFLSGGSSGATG
# GST-Dm-Relish = molecular target: T5, GST-Dm-Relish (Drosophila melanogaster, UniProt Q94527 99-473)
# T5 sequence: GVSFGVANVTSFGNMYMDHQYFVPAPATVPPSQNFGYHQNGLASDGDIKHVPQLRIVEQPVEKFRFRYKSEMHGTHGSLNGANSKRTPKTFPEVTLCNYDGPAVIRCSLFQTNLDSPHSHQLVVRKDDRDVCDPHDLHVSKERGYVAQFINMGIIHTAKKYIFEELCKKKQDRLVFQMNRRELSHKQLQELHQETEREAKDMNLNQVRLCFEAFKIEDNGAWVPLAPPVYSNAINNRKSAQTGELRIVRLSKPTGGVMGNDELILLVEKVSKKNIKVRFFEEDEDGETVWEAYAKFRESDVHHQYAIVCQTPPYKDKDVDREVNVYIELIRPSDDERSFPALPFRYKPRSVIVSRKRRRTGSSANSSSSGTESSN
# [2] = molecular target: T6, GST-Nv-NF-kB (Cys allele) (Nematostella vectensis, UniProt E5G601 2-411)
# T6 sequence: T4 sequence with R21Q, S66C, N207S, Q215E, A217V, K225E, E268A, E399D
Sequence,binding signal (GST-Ap-NF-kB RHD) [z-score],binding signal (GST-Co-NF-kB) [z-score],binding signal (GST-Aq-NF-kB) [z-score],binding signal [1] [z-score],binding signal (GST-Dm-Relish) [z-score],binding signal [2] [z-score]
CCGATTAACATCATAGTGAGGGGTGATGTTAATCGGGTCTTGATTCGCTTGACGCTGCTG,2.05,1.74,1.09,,,
CCGATTAACATCACTTCCCCCCCTGATGTTAATCGGGTCTTGATTCGCTTGACGCTGCTG,5.69,8,4.94,5.01,4.33,
CCGATTAACATCAAGGGGGGGAATGATGTTAATCGGGTCTTGATTCGCTTGACGCTGCTG,6.62,8.37,5.81,,4.96,
CCGATTAACATCATTTATCCCGGTGATGTTAATCGGGTCTTGATTCGCTTGACGCTGCTG,1.16,2.85,1.14,,1.77,
CCGATTAACATCAGGGGTGCCCATGATGTTAATCGGGTCTTGATTCGCTTGACGCTGCTG,1.69,,1.5,,3.52,
CCGATTAACATCACCTCCCCCCCTGATGTTAATCGGGTCTTGATTCGCTTGACGCTGCTG,4.48,3.77,3.93,,4.13,
CCGATTAACATCAGGAAACACCATGATGTTAATCGGGTCTTGATTCGCTTGACGCTGCTG,1,,1.49,,1.77,
CCGATTAACATCAAGGAAAGCCCTGATGTTAATCGGGTCTTGATTCGCTTGACGCTGCTG,1.19,,3.45,,3.3,
CCGATTAACATCAGGAATATTCCTGATGTTAATCGGGTCTTGATTCGCTTGACGCTGCTG,,,1.34,,,1.22
CCGATTAACATCATGGGGGGGAATGATGTTAATCGGGTCTTGATTCGCTTGACGCTGCTG,6.87,8.77,5.36,,4.72,
CCGATTAACATCACGGAGATCCCTGATGTTAATCGGGTCTTGATTCGCTTGACGCTGCTG,1.39,,3.81,,4.73,
CCGATTAACATCAGGCAATCCCATGATGTTAATCGGGTCTTGATTCGCTTGACGCTGCTG,1,,1.38,,2.82,
CCGATTAACATCAGGAATCCCAATGATGTTAATCGGGTCTTGATTCGCTTGACGCTGCTG,1.71,,1.48,,7.14,
CCGATTAACATCACCGGAATTTCTGATGTTAATCGGGTCTTGATTCGCTTGACGCTGCTG,1.27,,2.45,,1.58,
CCGATTAACATCAGGAAAGCCCATGATGTTAATCGGGTCTTGATTCGCTTGACGCTGCTG,1.24,,3.12,,4.29,
CCGATTAACATCACGGCAACCCCTGATGTTAATCGGGTCTTGATTCGCTTGACGCTGCTG,1.78,,2.35,,1.46,
CCGATTAACATCAAGGTGTTCCCTGATGTTAATCGGGTCTTGATTCGCTTGACGCTGCTG,1.65,2.38,2.49,,4.31,

Sequence,binding signal (GST-Ap-NF-kB RHD) [z-score],binding signal (GST-Co-NF-kB) [z-score],binding signal (GST-Aq-NF-kB) [z-score],binding signal [1] [z-score],binding signal (GST-Dm-Relish) [z-score],binding signal [2] [z-score]
CCGATTAACATCAGGAATGCCCATGATGTTAATCGGGTCTTGATTCGCTTGACGCTGCTG,1.27,,1.96,,1.49,
CCGATTAACATCACGGAATGCCCTGATGTTAATCGGGTCTTGATTCGCTTGACGCTGCTG,1.03,,2.6,,1.71,
CCGATTAACATCAGGAGATCCCATGATGTTAATCGGGTCTTGATTCGCTTGACGCTGCTG,1.24,,2.7,,4.37,
CCGATTAACATCACGGGATGCCCTGATGTTAATCGGGTCTTGATTCGCTTGACGCTGCTG,1.03,,3.09,,5.65,
CCGATTAACATCAGGAGGTTCCCTGATGTTAATCGGGTCTTGATTCGCTTGACGCTGCTG,2.28,,3.68,,2.47,
CCGATTAACATCAAGGGCATCCCTGATGTTAATCGGGTCTTGATTCGCTTGACGCTGCTG,1.42,,2.86,,5.6,
CCGATTAACATCAGGGCATTCCATGATGTTAATCGGGTCTTGATTCGCTTGACGCTGCTG,1.14,,2.1,,1.84,
CCGATTAACATCACGTAAGGGATTGATGTTAATCGGGTCTTGATTCGCTTGACGCTGCTG,,,2.43,,,1.34
CCGATTAACATCAGGGGTACACATGATGTTAATCGGGTCTTGATTCGCTTGACGCTGCTG,1.77,4.09,1.07,,1.13,
CCGATTAACATCACGGATATCCCTGATGTTAATCGGGTCTTGATTCGCTTGACGCTGCTG,1.57,1.15,2.76,,2.04,
CCGATTAACATCAGTAGTGGGGCTGATGTTAATCGGGTCTTGATTCGCTTGACGCTGCTG,,,1.72,,,1.01
CCGATTAACATCAGGAATTCCTATGATGTTAATCGGGTCTTGATTCGCTTGACGCTGCTG,1.1,,2.07,,3.7,
CCGATTAACATCAAGGAAATACCTGATGTTAATCGGGTCTTGATTCGCTTGACGCTGCTG,1.2,,3.81,,3.3,
CCGATTAACATCACGGGCTTTCCTGATGTTAATCGGGTCTTGATTCGCTTGACGCTGCTG,1.64,,4.66,,3.81,
CCGATTAACATCACGGGATTGCCTGATGTTAATCGGGTCTTGATTCGCTTGACGCTGCTG,1.39,,2.41,,2.08,
CCGATTAACATCAGTGTCCCGTTTGATGTTAATCGGGTCTTGATTCGCTTGACGCTGCTG,,,1.32,,,2.18
CCGATTAACATCAGGGGGGGAGATGATGTTAATCGGGTCTTGATTCGCTTGACGCTGCTG,5.6,8.63,4.59,,3.66,
